FAS-TE inh = FAS thioesterase (human) inhibition | inhibition, % at 15 µM | AID 602261 | recombinant FAS-TE, OMFH fluorogenic substrate, fluorescence endpoint | P49327 | hit rate 0.67% among 360,000;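 active = compounds whose normalised, plate-corrected inhibition of enzyme fluorescence in the single-dose primary screen is 50% or more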;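 also: 0% = DMSO with enzyme and 100% = substrate without enzyme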
Target sequence (P49327 whole entry, looked up): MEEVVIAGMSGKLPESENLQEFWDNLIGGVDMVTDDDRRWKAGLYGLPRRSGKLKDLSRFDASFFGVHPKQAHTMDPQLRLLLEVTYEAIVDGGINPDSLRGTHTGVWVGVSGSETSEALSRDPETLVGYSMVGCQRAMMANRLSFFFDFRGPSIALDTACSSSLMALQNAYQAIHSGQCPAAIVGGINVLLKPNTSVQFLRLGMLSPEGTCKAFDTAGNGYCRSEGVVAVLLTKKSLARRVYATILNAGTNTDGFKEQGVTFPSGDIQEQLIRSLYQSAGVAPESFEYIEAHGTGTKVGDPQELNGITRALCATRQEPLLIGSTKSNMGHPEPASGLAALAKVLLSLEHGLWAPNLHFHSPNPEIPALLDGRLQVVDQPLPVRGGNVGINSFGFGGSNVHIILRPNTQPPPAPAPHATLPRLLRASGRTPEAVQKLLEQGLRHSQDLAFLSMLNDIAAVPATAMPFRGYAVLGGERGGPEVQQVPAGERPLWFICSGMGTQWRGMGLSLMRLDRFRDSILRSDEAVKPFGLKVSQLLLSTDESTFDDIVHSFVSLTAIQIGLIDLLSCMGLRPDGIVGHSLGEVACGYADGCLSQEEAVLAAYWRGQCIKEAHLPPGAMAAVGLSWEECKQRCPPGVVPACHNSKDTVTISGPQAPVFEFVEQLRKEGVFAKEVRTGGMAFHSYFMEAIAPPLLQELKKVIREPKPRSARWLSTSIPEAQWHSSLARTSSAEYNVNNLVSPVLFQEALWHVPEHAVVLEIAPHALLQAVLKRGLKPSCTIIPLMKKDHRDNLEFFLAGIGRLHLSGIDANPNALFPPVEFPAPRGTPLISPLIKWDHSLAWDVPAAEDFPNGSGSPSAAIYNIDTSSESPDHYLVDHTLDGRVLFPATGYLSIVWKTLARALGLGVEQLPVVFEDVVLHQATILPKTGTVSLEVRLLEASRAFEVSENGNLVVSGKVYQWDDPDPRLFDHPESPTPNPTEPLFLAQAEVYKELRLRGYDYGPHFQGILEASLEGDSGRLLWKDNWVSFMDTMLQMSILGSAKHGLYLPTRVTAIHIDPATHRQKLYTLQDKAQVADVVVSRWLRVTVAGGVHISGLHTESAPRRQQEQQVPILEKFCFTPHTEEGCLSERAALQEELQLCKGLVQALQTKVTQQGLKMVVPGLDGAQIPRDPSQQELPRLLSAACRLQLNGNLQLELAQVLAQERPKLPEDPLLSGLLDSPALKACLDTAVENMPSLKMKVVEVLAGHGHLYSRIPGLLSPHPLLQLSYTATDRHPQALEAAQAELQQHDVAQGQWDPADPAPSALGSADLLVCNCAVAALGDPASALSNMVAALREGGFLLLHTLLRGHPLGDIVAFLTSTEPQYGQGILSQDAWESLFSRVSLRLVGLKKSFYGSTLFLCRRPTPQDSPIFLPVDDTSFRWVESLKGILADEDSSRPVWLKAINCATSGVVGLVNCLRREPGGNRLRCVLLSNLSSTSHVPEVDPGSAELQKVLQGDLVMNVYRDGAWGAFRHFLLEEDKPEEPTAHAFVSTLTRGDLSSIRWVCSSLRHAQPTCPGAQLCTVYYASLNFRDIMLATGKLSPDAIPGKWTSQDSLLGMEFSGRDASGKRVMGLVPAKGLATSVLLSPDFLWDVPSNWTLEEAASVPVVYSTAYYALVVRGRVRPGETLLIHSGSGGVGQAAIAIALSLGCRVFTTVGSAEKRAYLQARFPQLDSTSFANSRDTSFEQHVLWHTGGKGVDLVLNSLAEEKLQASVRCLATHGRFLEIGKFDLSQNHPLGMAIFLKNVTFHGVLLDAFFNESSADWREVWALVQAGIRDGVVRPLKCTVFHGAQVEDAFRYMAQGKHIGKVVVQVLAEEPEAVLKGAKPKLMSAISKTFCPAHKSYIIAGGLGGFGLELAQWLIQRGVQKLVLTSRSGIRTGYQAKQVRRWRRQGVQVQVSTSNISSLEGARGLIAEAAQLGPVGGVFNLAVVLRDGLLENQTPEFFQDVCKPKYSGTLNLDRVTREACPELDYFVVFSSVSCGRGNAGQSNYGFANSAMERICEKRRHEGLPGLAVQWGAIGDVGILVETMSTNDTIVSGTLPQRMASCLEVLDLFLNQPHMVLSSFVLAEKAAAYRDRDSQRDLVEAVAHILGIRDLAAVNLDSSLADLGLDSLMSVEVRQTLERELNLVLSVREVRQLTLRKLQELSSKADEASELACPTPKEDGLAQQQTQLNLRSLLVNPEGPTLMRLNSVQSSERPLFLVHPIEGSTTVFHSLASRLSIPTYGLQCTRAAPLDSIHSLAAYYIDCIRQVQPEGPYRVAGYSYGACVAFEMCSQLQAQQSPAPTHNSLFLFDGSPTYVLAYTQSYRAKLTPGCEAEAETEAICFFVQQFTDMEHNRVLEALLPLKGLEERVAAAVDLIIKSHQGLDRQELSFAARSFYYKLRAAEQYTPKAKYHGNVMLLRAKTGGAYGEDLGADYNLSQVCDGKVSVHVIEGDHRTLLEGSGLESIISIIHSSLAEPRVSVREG
rCAG RNA binder = molecules binding r(CAG) RNA repeats; r(CAG) RNA repeat, TO-PRO-1 dye displacement fluorescence; inhibition, % at 3 µM; hit rate 1.3% among 370,000;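 active = inhibition above the plate cutoff, the mean of all test compounds on that plate plus 3 SD, cut at about 35% in these data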;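 also: 0% = DMSO alone and 100% = 100 µM mitoxantrone as full dye displacement; higher means more dye released from RNA so lower well fluorescence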
GRIN3A LBD mod = modulates the human NR3A ligand-binding domain | NR3A LBD differential scanning fluorimetry, Tm shift; 0% = protein alone, 100% = glycine-bound protein | Tm shift relative to glycine control, % at 25 µM | hit rate 2.5% among 340,000;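 active = melting temperature shift of at least 10% of the positive control shift, at one fixed dose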
NadD block = inhibitors of Staphylococcus aureus NadD; purified NadD enzyme, colorimetric absorbance read-out; inhibition, % at 20 µM; hit rate 0.78% among 360,000; in the data active = inhibition above about 26%
Active calls of the source: *; ! = not active in a repeat. This is a sample that favours compounds with a hit; in the whole collection about 4.3% have one here.

Screening Cc1c(Cl)c([N+](=O)[O-])nn1CC(=O)N1CCc2ccccc2C1 returned FAS-TE inh 51*, rCAG RNA binder 1, GRIN3A LBD mod 1 and NadD block -2.
`CC1CCN(S(=O)(=O)c2ccc(NC(=O)C3CCCCC3C(=O)O)cc2)CC1` (stereo unspecified) gave FAS-TE inh 0, GRIN3A LBD mod 11* and NadD block 0.
Screening COC(=O)[C@]12C[C@H](CC(=O)N3CCC(c4ccccc4)CC3)C(=O)N(Cc3ccc4c(c3)OCO4)C1=C[C@H](COCc1ccccc1)O[C@@H]2C returned rCAG RNA binder 9.
`Cc1cc(Br)ccc1OCCCN1CCC(C(O)(c2ccccc2)c2ccccc2)CC1` gave rCAG RNA binder 4.
`O=C(Nc1cccc(F)c1)c1ccc(S(=O)(=O)N2CCCCC2)cc1` gave FAS-TE inh 12, rCAG RNA binder -2, GRIN3A LBD mod 17* and NadD block 2.
Cc1cccc(N2CCc3c2nc2ccc(Br)cc2c3N)c1 was read as FAS-TE inh 32, rCAG RNA binder 34, GRIN3A LBD mod 37* and NadD block 9.
Screening CC(C)Oc1ccc(/C=N/NC(=O)c2nnn(-c3nonc3N)c2CN(C)c2ccccc2)cc1 returned FAS-TE inh 24, rCAG RNA binder 5, GRIN3A LBD mod 11* and NadD block 6.
Screening COc1ccccc1CNc1nc(-c2cc(C)n(C)c2C)cs1 returned FAS-TE inh -66, GRIN3A LBD mod -11 and NadD block 30*.
C#CCOCCOCCOCCNc1nc(N2CCN(C(=O)CCCCCCCCCCNC(=O)[C@H](CCCCN)n3cc(C[C@@H](C)CC)nn3)CC2)nc(N2CCN(C(=O)CCCCCCCCCCNC(=O)[C@H](CCCN=C(N)N)n3cc(C[C@@H](C)CC)nn3)CC2)n1 was read as FAS-TE inh -150, GRIN3A LBD mod -27 and NadD block 64*.
`NS(=O)(=O)c1ccc(NC(=O)Nc2ccccc2)cc1` gave FAS-TE inh -6, rCAG RNA binder 2, GRIN3A LBD mod 7 and NadD block -6.
`Cc1cc(C)c(/C=N/NC(=O)c2nnn(-c3nonc3N)c2COc2ccc(F)cc2)c(C)c1` gave FAS-TE inh 34, rCAG RNA binder 9, GRIN3A LBD mod 26* and NadD block 2.
Screening CC(c1ccco1)N(C(=O)c1ccccc1NS(=O)(=O)c1ccc(Cl)c([N+](=O)[O-])c1)c1ccccn1 (stereo unspecified) returned FAS-TE inh 29, rCAG RNA binder 69*, GRIN3A LBD mod -2 and NadD block 11.
`O=C(Nc1ccccc1N1CCOCC1)c1ccc([N+](=O)[O-])o1` gave FAS-TE inh 8, rCAG RNA binder -2, GRIN3A LBD mod 19* and NadD block 0.
`C/C(=N/NS(=O)(=O)c1ccc(C)c(C)c1)c1c[nH]c2ccccc12` gave FAS-TE inh 10, rCAG RNA binder 26, GRIN3A LBD mod 38* and NadD block -5.
For O=S(=O)(Nc1nc2ccccc2nc1N1CCc2ccccc2C1)c1ccc(Br)cc1 the results were FAS-TE inh -8, rCAG RNA binder 13, GRIN3A LBD mod 10* and NadD block 0.
For Cc1ccc(-n2c(C)cc(-c3csc(N)n3)c2C)cc1 the results were FAS-TE inh -116, rCAG RNA binder 17, GRIN3A LBD mod -4 and NadD block 30*.
CCCC[C@H]1C2CC(OC(=O)Nc3cccc(C(F)(F)F)c3)C(C2)[C@H]2CCCCN21 (stereo partly specified) was read as rCAG RNA binder -2.
CN1C(=O)c2cc(NC(=O)Nc3ccccc3)ccc2OC[C@H]2O[C@@H](CC(=O)N[C@H]3CCN(Cc4ccccc4)C3)CC[C@@H]21 was read as rCAG RNA binder 4.
For COc1ccc(C(=O)OCCCN(C)C2CN(Cc3cn(Cc4ccccc4F)nn3)S(=O)(=O)C2)cc1OC (stereo unspecified) the results were rCAG RNA binder -1.
Screening NC(=S)N/N=C/c1ccccc1O returned FAS-TE inh -10, rCAG RNA binder -4, GRIN3A LBD mod -11 and NadD block -1.
`Cc1c2c(=O)n(-c3nc4ccccc4s3)nc-2cc(O)n1Cc1ccccc1` gave FAS-TE inh -5, GRIN3A LBD mod 1 and NadD block 42*.
For COc1ccc(C(O)(CCC(C)C)C(CN2CCOCC2)c2ccc(Cl)cc2)cc1 (stereo unspecified) the results were FAS-TE inh 23, rCAG RNA binder -1, GRIN3A LBD mod 16* and NadD block -4.
For CC(C)c1ccc2[nH]c(O)c(N=NC(=O)c3cccc(S(=O)(=O)Nc4cccc(Cl)c4)c3)c2c1 the results were FAS-TE inh 2, rCAG RNA binder 1, GRIN3A LBD mod -2 and NadD block 35*.
Screening C[C@@H]1OCN(C)[C@H]2C[C@H]3c4[nH]c5cccc(-c6ccccc6)c5c4CCN3C[C@@H]12 returned rCAG RNA binder 5.
COc1ccc(NS(=O)(=O)c2ccc(OC)c(NC(=O)CCC3CCCCC3)c2)cc1 was read as FAS-TE inh 24, rCAG RNA binder 7, GRIN3A LBD mod 22* and NadD block -7.
`COC(=O)[C@]12C[C@H](CC(=O)NCC3CCCCC3)C(=O)N(Cc3ccc(Cl)cc3Cl)C1=C[C@H](C1CCCC1)O[C@@H]2C` gave rCAG RNA binder 11.
`O=C(N/N=C\c1c[nH]c2ccccc12)c1ccc(O)cc1` gave FAS-TE inh -4, rCAG RNA binder 2, GRIN3A LBD mod 41* and NadD block -10.
Screening CCCCNc1cccc2c1S(=O)(=O)N[C@H](CC(C)C)CO2 returned rCAG RNA binder -1.
For CCCCNS(=O)(=O)CC1NCc2cc(F)ccc21 (stereo unspecified) the results were rCAG RNA binder 1.
For COc1ccc(/C=N/Nc2nc(Nc3ccccc3)nc(N3CCCC3)n2)cc1[N+](=O)[O-] the results were FAS-TE inh 6, rCAG RNA binder 6, GRIN3A LBD mod 26* and NadD block 13.
`C[C@H]1[C@@H](c2ccccc2)Oc2ccc(Cl)cc2S(=O)(=O)N1Cc1ccc(F)cc1F` gave FAS-TE inh 26, rCAG RNA binder 7, GRIN3A LBD mod 15* and NadD block -2.
Screening CCC[n+]1c(C)sc2c3c(ccc21)CCCC3 returned FAS-TE inh 5, GRIN3A LBD mod -4 and NadD block 44*.
Screening COC(=O)c1c(C)oc2ccc(N(C(=O)c3ccncc3)S(=O)(=O)c3ccc4ccccc4c3)cc12 returned FAS-TE inh 39, rCAG RNA binder 9, GRIN3A LBD mod 4 and NadD block 21.
For COc1cc(/C=N/NC(=O)c2ccc(O)cc2)ccc1OCC(=O)Nc1cccc([N+](=O)[O-])c1 the results were FAS-TE inh 1, rCAG RNA binder 2, GRIN3A LBD mod 1 and NadD block 15.
CC(=O)Nc1c(I)c(NC(C)=O)c(I)c(C(=O)O)c1I was read as FAS-TE inh -7, rCAG RNA binder 0, GRIN3A LBD mod 13*! and NadD block 2.
Oc1c(C=Nc2ccc(Cl)cn2)sc2ccccc12 was read as FAS-TE inh -4, rCAG RNA binder -2, GRIN3A LBD mod 11* and NadD block 8.
Screening COc1ccccc1NS(=O)(=O)c1cc([N+](=O)[O-])ccc1N/N=C/c1c(C)[nH]c2ccccc12 returned FAS-TE inh 16, rCAG RNA binder 23, GRIN3A LBD mod 29* and NadD block 28.
